# Laboratory results as given in ChEMBL document CHEMBL3988442, “University of Dundee, Small-Polar-MMV Screening Library” (2021).
# The whole screen tested about 85,000 compounds, of which about 440 (0.52%) showed an effect of 50% or more. The list comes from a sample in which strong results are over-represented; it also holds similar structures and randomly drawn compounds.
# Assay: In vitro enzyme assay to detect hydrolysis of chlorophenol red-beta-D-[…] directly proportional to the number of Toxoplasma stably expressing beta-galactosidase
# Type: functional, organism-based, Toxoplasma gondii
# Set-up: scale not given: in the data most compounds retested in dose-response had high values
SMILES,Percent Effect (50 µM) [%],Percent Effect (10 µM) [%]
Cc1n[nH]cc1CNCc1nccs1,-5.718,–
O=C(NCCSCc1cccc(Cl)c1)C1CNCCO1 (stereo not given),4.575,–
c1ccc(COCCc2noc(C3CNC3)n2)cc1,62.37,–
Cc1noc(CCCNC(=O)c2ccon2)n1,62.73,–
Cc1ccc(Cl)cc1NC(=O)CN1CCNC(=O)C1,47.59,–
CNc1nc(C(=O)N[C@@H]2CC[C@@H](N)C2)cs1,18.65,–
Cc1nn(C)c(C)c1CNC(=O)c1cc(NC(=O)C2CC2)n(C)n1,–,56.77
Cn1cc(C(=O)NCCc2noc(C3CC3)n2)cn1,-7.141,–
CCCn1nc(C)cc1NC(=O)N1CCCC(C#N)C1 (stereo not given),-0.4936,–
CCc1ccccc1NC(=O)C1=NN(C)C(=O)CC1,53.5,–
Cn1nnc2c(N3CCCCC3)ncnc21,-0.3233,–
Cc1ccc(CNC(=O)N2Cc3ccccc3C2)cn1,-21.35,–
CCC(N)c1cccc(OC)n1 (stereo not given),-11.92,–
CC(=O)Nc1ncc(S(=O)(=O)N2CCC(C)CC2)s1,–,-14.89
CCCS(=O)(=O)N1CCC(CC(=O)NC)CC1,-1.732,–
CC(C)OCCN1CCC(O)CC1,2.889,–
NC(=O)[C@@H]1Cc2ccccc2CO1,9.404,–
CC(=O)N1CCN(c2nccn2C)CC1,15.57,–

SMILES,Percent Effect (50 µM) [%],Percent Effect (10 µM) [%]
CC(O)c1cccc(Nc2nc(NCCO)c3ccccc3n2)c1 (stereo not given),–,12.45
CC(C)(C(=O)N1CCOCC1)c1ccccc1,-4.463,–
NCCC(=O)N1CCCC1Cc1cccc(F)c1 (stereo not given),-2.968,–
NCC1(NS(=O)(=O)c2cccc3nonc23)CCCC1,-3.738,–
CS(=O)(=O)c1cc(Cl)cc(CN)c1,-21.93,–
CCOc1c(OC)cc(CN)cc1OC,-2.331,–
CCCn1c(N2CCCC(C)C2)nc2c(C)nn(C)c2c1=O (stereo not given),–,58.79
O=C(c1ccc(F)cc1)C(O)O,0.6979,–
Cc1cccc(-n2nnnc2C(C)(C)N2CCCC2)c1,-9.882,–
CN(Cc1cccc(C#N)c1)Cc1ccnc(N)c1,100.1,–
CCOCCCNC(=O)c1nnn(Cc2ccccc2)c1OC,–,43.16
COc1ccccc1NCC(=O)NCC(C)(O)C(C)C (stereo not given),0.7495,–
COCCn1ccnc1CN(C)[C@H]1COC[C@@H]1O,-5.172,–
COc1ccc(C)cc1CNC(=O)C1=NN(c2ccccc2)C(=O)CN1,–,14.43
CNC(=O)Cc1noc(CCc2cccc(F)c2)n1,-4.248,–
NCCNC(=O)c1ccc(-c2ccc(Cl)cc2)s1,89.1,–
CC(N)c1ccccc1N1CCOCC1 (stereo not given),0.1688,–
